{"source": "the supplement of paper PMC10681739", "data": [{"target": "T1, ETS1 (UniProt P14921)", "T1 sequence": "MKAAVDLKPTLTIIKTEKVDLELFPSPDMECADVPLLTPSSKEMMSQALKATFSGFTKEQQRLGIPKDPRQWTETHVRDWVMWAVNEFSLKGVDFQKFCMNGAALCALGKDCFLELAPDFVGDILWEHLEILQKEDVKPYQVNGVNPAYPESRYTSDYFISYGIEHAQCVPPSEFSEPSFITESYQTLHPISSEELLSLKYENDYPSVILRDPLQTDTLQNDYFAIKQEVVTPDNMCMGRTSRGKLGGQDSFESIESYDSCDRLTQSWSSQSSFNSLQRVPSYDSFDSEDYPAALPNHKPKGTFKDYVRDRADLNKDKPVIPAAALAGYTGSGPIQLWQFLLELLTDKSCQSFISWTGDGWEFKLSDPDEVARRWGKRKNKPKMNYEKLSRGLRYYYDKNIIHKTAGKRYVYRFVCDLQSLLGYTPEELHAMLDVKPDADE", "test": "TF binding intensity (PBM fluorescence), negative control probe (arbitrary fluorescence units); higher = stronger binding", "procedure": "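gcPBM negative-control 36-bp genomic probes lacking TF binding sites. Each was incubated with recombinant human ETS1 or RUNX1 alone and detected by antibody fluorescence. Values are medians over replicate spots (4 spots for the ETS1-RUNX1 arrays, 3 for the ETS1-ETS1 array). The probes sit in constant array flanks that are not printed.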", "values": [{"sequence": "AGTTTTTTGTTTTGAGCCGCAGTCTCGCTCTGTCGC (protein concentration 1 nM)", "TF binding intensity": 351}, {"sequence": "ACCTCCCACTTGGCTCCCAGGTGGGTGCAGTGAGGC (protein concentration 10 nM)", "TF binding intensity": 155}, {"sequence": "AGAAGCTTGGCTTGGTCTGCGCCTCCTCCCGTGCCT (protein concentration 10 nM)", "TF binding intensity": 101}, {"sequence": "CACACACTAAATCTCTGTACTAAATGAAAGGTTGCT (protein concentration 10 nM)", "TF binding intensity": 139}, {"sequence": "TTGTTACACTCCACGCTTTAGCTATTTGTTGCTACT (protein concentration 10 nM)", "TF binding intensity": 120}, {"sequence": "GCTATCTATTTTAATTAGCTAAGATTGCTATTAATA (protein concentration 10 nM)", "TF binding intensity": 106}, {"sequence": "CCTGCCTCATTTGCTCACGGGCTCCCTCCCTCAAGG (protein concentration 10 nM)", "TF binding intensity": 113}, {"sequence": "CACCTCCTAAACAAAGCCGCATAGGTGATGGTGATG (protein concentration 1 nM)", "TF binding intensity": 463}, {"sequence": "TACTACTATAAAGATGGATACATGTCGTTATACATT (protein concentration 10 nM)", "TF binding intensity": 106}, {"sequence": "TAGTTAAGACCTCTTAAGTCATAATAATATTGCCTA (protein concentration 10 nM)", "TF binding intensity": 102}, {"sequence": "ACATGTCAAAGAGCTTCTTTAAGCAGTAGGTGGTTT (protein concentration 10 nM)", "TF binding intensity": 143}, {"sequence": "CATTAGTAAACCCTTACCACACCCAAACAACAAAAG (protein concentration 1 nM)", "TF binding intensity": 541}, {"sequence": "TTATAGCATCTATTTATGTAAATCATATCTCCTTTT (protein concentration 10 nM)", "TF binding intensity": 101}, {"sequence": "CAGGAGAAATATGAGATTAAGAACACATGATGTTAA (protein concentration 10 nM)", "TF binding intensity": 123}, {"sequence": "ATTCCAATCCTATGTGCTTTAAAGCTTCTAGACATT (protein concentration 10 nM)", "TF binding intensity": 119}, {"sequence": "CATATAACTGGTAGAACATCAGGTGTGGGTGGATCA (protein concentration 10 nM)", "TF binding intensity": 111}, {"sequence": "TAAATCAAAAGATGACCAAGCTGGAGAGAAAAGTGA (protein concentration 10 nM)", "TF binding intensity": 129}, {"sequence": "GGGGAAAATGAGCACAGGTGTGAAGCAGATCACAGG (protein concentration 10 nM)", "TF binding intensity": 170}, {"sequence": "TGATTTCTTAAGCCAACCTCAAAAAAAAAAAAAGAG (protein concentration 1 nM)", "TF binding intensity": 596}, {"sequence": "GCGTTCGAGGGACACTGGACATCTGGTGGCCCTCCA (protein concentration 10 nM)", "TF binding intensity": 93.7}, {"sequence": "ACAGGCCCTCCAGGTGTTGAAACCATGCTGGGCTGA (protein concentration 10 nM)", "TF binding intensity": 102}, {"sequence": "CCTCGGGGGCCAATGTGTGCCTGTGGTGTGCGATTC (protein concentration 10 nM)", "TF binding intensity": 121}, {"sequence": "TTATAATACATGTGCAGTATATTTTCTTGAAACTTC (protein concentration 10 nM)", "TF binding intensity": 110}, {"sequence": "TACTGGGGAGTGAAAAGGACACATCTATCCTTATAT (protein concentration 10 nM)", "TF binding intensity": 103}, {"sequence": "CTGGTGGCCACCCTTGTGGCGCTGAGGTGCTGAGGT (protein concentration 10 nM)", "TF binding intensity": 127}, {"sequence": "GTCCCGGCTCGACTCAGTCCTCCAGCCGCCCGGGGA (protein concentration 10 nM)", "TF binding intensity": 120}, {"sequence": "CCATTAGTTCATCTTACACTCTGCCCTTTAACGTGG (protein concentration 10 nM)", "TF binding intensity": 127}, {"sequence": "GCAGTGAGCTGAGATCACACCATTGCACTCCAGCCT (protein concentration 10 nM)", "TF binding intensity": 135}, {"sequence": "GTTCATCATCTCTCGTCAAGATGATTAACGACATGG (protein concentration 10 nM)", "TF binding intensity": 141}, {"sequence": "TTTTTCTTTTAATTTTTCTTTTTTATTCTATTTTTT (protein concentration 10 nM)", "TF binding intensity": 117}, {"sequence": "TTCTTTGACTCACTATGCGGGTTGGTACATCTGGGG (protein concentration 1 nM)", "TF binding intensity": 476}, {"sequence": "GATAGACATATAAAAACCACAAAAATCAAAACTGCA (protein concentration 1 nM)", "TF binding intensity": 485}, {"sequence": "AGGTGCACGATGGGTGGGGAGCTGCTCAGGGCACTG (protein concentration 10 nM)", "TF binding intensity": 112}, {"sequence": "GCAACACTCACTCAAACCACAGTAATCAAAAGGCAC (protein concentration 1 nM)", "TF binding intensity": 496}, {"sequence": "TCACTCTCTGGACAGGGCCCTCTGAGCAAGCAACCA (protein concentration 10 nM)", "TF binding intensity": 109}, {"sequence": "AGTTATTCTAGCTCAAACCAAGTTATTTTTCACTTT (protein concentration 10 nM)", "TF binding intensity": 108}, {"sequence": "TTCTTCCCACCGCAGGGCATCTGCACGGGCCGCTCA (protein concentration 10 nM)", "TF binding intensity": 125}, {"sequence": "AGCAGAGTGTGATGAATGGATTCATATACGGTCTGA (protein concentration 10 nM)", "TF binding intensity": 103}, {"sequence": "GGGTGGTGGGGCTTTCTTAGCAGCAAAATGTTCGCG (protein concentration 10 nM)", "TF binding intensity": 223}, {"sequence": "ACGACTCTTCCCAAGCAGCGGGAGGATCTAGGCCCA (protein concentration 10 nM)", "TF binding intensity": 102}]}]}
